Measured values from PubChem BioAssay AID1159580 (chemical genetic matrix, 2015).
Values joined by “and” are separate entries in the source; they are usually repeats but may differ in a detail not shown here. Equal values may be shown once. About 2,000 (36%) of roughly 5,500 compounds were called active. Inconclusive results (about 18%) are left out. No stated cut-off is given here; in the data, active means normalized growth mostly below about 0.91 (no sharp cut-off); inconclusive means no clear call, values can overlap the other calls; inactive means mostly above about 0.92. Some of the results follow. More than one record can exist for a structure, and the calls need not agree.

Assay: chemical genetic growth profiling, strain panel (AID 1159580);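 further: tested at 20 µM; growth read once vehicle control cultures reached saturation at 30 °C; 1 = growth at the plate median or of vehicle wells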
Conditions: S. cerevisiae deletion strains, growth OD

Measured: normalized growth

O=C(O)CCc1nc(-c2ccccc2)c(-c2ccccc2)o1
1 (inactive) and 0.926 (active): locus YNL322C, strain KRE1, stronger effect = lower value
inactive: locus YAL013W, strain DEP1, stronger effect = lower value 0.974 | locus YAL021C, strain ccr4, stronger effect = lower value 0.966 | locus YAL026C, strain drs2, stronger effect = lower value 0.929 | locus YAL030W, strain snc1, stronger effect = lower value 0.958 | locus YAL040C, strain CLN3, stronger effect = lower value 0.978 | locus YBL061C, strain skt5, stronger effect = lower value 0.965 | locus YBR009C, strain hhf1, stronger effect = lower value 0.964 | locus YBR023C, strain chs3, stronger effect = lower value 0.979 | locus YBR171W, strain sec66, stronger effect = lower value 0.949 | locus YBR231C, strain swc5, stronger effect = lower value 0.96 | locus YBR279W, strain paf1, stronger effect = lower value 0.975 | locus YCL011C, strain gbp2, stronger effect = lower value 0.943 | locus YCL016C, strain dcc1, stronger effect = lower value 0.954 | locus YCL061C, strain MRC1 (second series), stronger effect = lower value 0.996 | locus YCL069W, strain vba3, stronger effect = lower value 0.965 | locus YCR088W, strain abp1, stronger effect = lower value 0.962 | locus YDL005C, strain med2, stronger effect = lower value 0.959 | locus YDL040C, strain nat1, stronger effect = lower value 0.955 | locus YDL101C, strain DUN1, stronger effect = lower value 0.995 | locus YDR001C, strain nth1, stronger effect = lower value 0.925 | locus YDR069C, strain doa4, stronger effect = lower value 0.954 | locus YDR137W, strain rgp1, stronger effect = lower value 0.925 | locus YDR150W, strain NUM1, stronger effect = lower value 1 and 1.04 | locus YDR159W, strain sac3, stronger effect = lower value 0.916 | locus YDR195W, strain ref2 0.969 | locus YDR297W, strain sur2, stronger effect = lower value 0.955 | locus YDR334W, strain swr1, stronger effect = lower value 0.948 | locus YDR335W, strain msn5, stronger effect = lower value 0.965 | locus YDR363W, strain ESC2, stronger effect = lower value 0.979 | locus YDR392W, strain spt3, stronger effect = lower value 0.831 | locus YEL003W, strain gim4, stronger effect = lower value 0.943 | locus YEL037C, strain rad23, stronger effect = lower value 0.968 | locus YEL061C, strain CIN8 (second series), stronger effect = lower value 0.941 | locus YEL061C, strain CIN8, stronger effect = lower value 1 | locus YER002W, strain NOP16, stronger effect = lower value 0.998 | locus YER015W, strain faa2, stronger effect = lower value 0.974 | locus YER016W, strain bim1, stronger effect = lower value 0.961 | locus YER111C, strain swi4, stronger effect = lower value 0.958 | locus YER155C, strain BEM2 (second series), stronger effect = lower value 0.958 | locus YFR010W, strain ubp6, stronger effect = lower value 0.958 | locus YGL167C, strain pmr1, stronger effect = lower value 0.961 | locus YGL173C, strain kem1, stronger effect = lower value 0.958 | locus YGL227W, strain vid30, stronger effect = lower value 0.957 | locus YGL240W, strain doc1, stronger effect = lower value 0.95 | locus YGL253W, strain hxk2, stronger effect = lower value 0.957 | locus YGR229C, strain SMI1, stronger effect = lower value 0.976 | locus YHR013C, strain ard1, stronger effect = lower value 0.938 | locus YHR027C, strain rpn1, stronger effect = lower value 0.971 | locus YHR030C, strain SLT2, stronger effect = lower value 0.935 and 1.03 | locus YHR079C, strain IRE1, stronger effect = lower value 0.967 | locus YHR087W, strain rtc3, stronger effect = lower value 0.925 | locus YHR142W, strain chs7, stronger effect = lower value 0.963 | locus YJL092W, strain hpr5, stronger effect = lower value 0.949 | locus YJL095W, strain BCK1 (second series), stronger effect = lower value 0.959 | locus YJL095W, strain BCK1, stronger effect = lower value 0.901 | locus YJL115W, strain asf1, stronger effect = lower value 0.956 | locus YJL129C, strain trk1, stronger effect = lower value 0.926 | locus YJL154C, strain vps35, stronger effect = lower value 0.966 | locus YJL164C, strain tpk1, stronger effect = lower value 0.954 | locus YJL166W, strain qcr8, stronger effect = lower value 0.976 | locus YJR043C, strain POL32, stronger effect = lower value 0.959 | locus YJR066W, strain TOR1, stronger effect = lower value 0.884 | locus YKL160W, strain elf1, stronger effect = lower value 0.982 | locus YKL190W, strain CNB1, stronger effect = lower value 0.983 | locus YKR026C, strain gcn3, stronger effect = lower value 0.958 | locus YKR091W, strain srl3, stronger effect = lower value 0.957 | locus YLL001W, strain dnm1, stronger effect = lower value 0.973 | locus YLL026W, stronger effect = lower value 0.965 | locus YLL041C, strain sdh2, stronger effect = lower value 0.961 | locus YLR027C, strain aat2, stronger effect = lower value 0.966 | locus YLR039C, strain RIC1, stronger effect = lower value 0.994 | locus YLR085C, strain ARP6, stronger effect = lower value 0.92 | locus YLR221C, strain rsa3, stronger effect = lower value 0.935 | locus YLR258W, strain gsy2, stronger effect = lower value 0.955 | locus YLR262C, strain YPT6 (second series), stronger effect = lower value 0.951 | locus YLR262C, strain YPT6, stronger effect = lower value 1.02 | locus YLR320W, strain mms22, stronger effect = lower value 0.933 | locus YLR342W, strain FKS1, stronger effect = lower value 0.97 | locus YLR357W, strain rsc2, stronger effect = lower value 0.985 | locus YLR370C, strain arc18, stronger effect = lower value 0.961 | locus YLR384C, strain iki3, stronger effect = lower value 0.98 | locus YML094W, strain GIM5, stronger effect = lower value 1.02 | locus YML120C, strain ndi1, stronger effect = lower value 0.952 | locus YMR058W, strain fet3, stronger effect = lower value 0.956 | locus YMR125W, strain sto1, stronger effect = lower value 0.938 | locus YMR129W, stronger effect = lower value 0.943 | locus YMR205C, strain PFK2, stronger effect = lower value 0.954 | locus YMR231W, strain pep5, stronger effect = lower value 0.967 | locus YMR307W, strain GAS1, stronger effect = lower value 1 and 0.949 | locus YNL071W, strain lat1, stronger effect = lower value 0.935 | locus YNL153C, strain GIM3, stronger effect = lower value 0.964 | locus YNL175C, strain NOP13, stronger effect = lower value 0.986 | locus YNL183C, strain NPR1, stronger effect = lower value 0.868 | locus YNL197C, strain WHI3, stronger effect = lower value 0.987 | locus YNL209W, strain ssb2, stronger effect = lower value 0.972 | locus YNL224C, strain SQS1, stronger effect = lower value 0.977 | locus YNL248C, strain rpa49, stronger effect = lower value 0.974 | locus YNL298W, strain CLA4 (second series), stronger effect = lower value 1 | locus YNL322C, strain KRE1 (second series), stronger effect = lower value 0.949 | locus YNR030W, strain Alg12, stronger effect = lower value 1 | locus YNR049C, strain mso1, stronger effect = lower value 0.941 | locus YOR001W, strain rrp6, stronger effect = lower value 1 | locus YOR070C, strain gyp1, stronger effect = lower value 0.963 | locus YOR080W, strain dia2, stronger effect = lower value 0.957 | locus YOR083W, strain WHI5 (second series), stronger effect = lower value 1 | locus YOR083W, strain WHI5, stronger effect = lower value 0.982 | locus YOR106W, strain vam3, stronger effect = lower value 0.973 | locus YOR231W, strain MKK1, stronger effect = lower value 0.942 | locus YOR265W, strain rbl2, stronger effect = lower value 0.97 | locus YOR270C, strain vph1, stronger effect = lower value 0.952 | locus YOR290C, strain snf2, stronger effect = lower value 0.93 | locus YPL051W, strain arl3, stronger effect = lower value 0.98 | locus YPL055C, strain LGE1, stronger effect = lower value 0.996 | locus YPL078C, strain atp4, stronger effect = lower value 0.972 | locus YPL106C, strain sse1, stronger effect = lower value 0.869 | locus YPL240C, strain hsp82, stronger effect = lower value 0.963 | locus YPL241C, strain CIN2, stronger effect = lower value 1 and 0.984 | locus YPL256C, strain CLN2, stronger effect = lower value 0.96 | locus YPR135W, strain CTF4, stronger effect = lower value 1.08
active: locus YBR229C, strain ROT2, stronger effect = lower value 0.929 | locus YCL061C, strain MRC1, stronger effect = lower value 0.92 | locus YGR078C, strain PAC10, stronger effect = lower value 0.909 | locus YJR075W, strain HOC1, stronger effect = lower value 0.888 | locus YLR058C, strain SHM2 (second series), stronger effect = lower value 0.929 | locus YLR113W, strain HOG1, stronger effect = lower value 0.787 | locus YMR219W, strain ESC1, stronger effect = lower value 0.944 | locus YMR263W, strain SAP30, stronger effect = lower value 0.9
